Reference: article PMC7862700, “An all-to-all approach to the identification of sequence-specific readers for epigenetic DNA modifications on cytosine”

Legend:
Assay in all cases: DAPPL (digital affinity profiling via proximity ligation, sequencing); 10 mM Tris-HCl pH 7.5, 50 mM NaCl, 1 mM DTT, 4% glycerol, room temperature, 30 min; GST-TFs on glutathione beads, 16-mer random dsDNA library, 0.1% formaldehyde crosslink after washing; high values mean tight binding
Settings in all cases: protein: recombinant; tags: N-terminal GST; dsDNA, one strand shown
FLI1 = biological target: T1, FLI1 (Homo sapiens, UniProt Q01543 1-452)
T1 sequence: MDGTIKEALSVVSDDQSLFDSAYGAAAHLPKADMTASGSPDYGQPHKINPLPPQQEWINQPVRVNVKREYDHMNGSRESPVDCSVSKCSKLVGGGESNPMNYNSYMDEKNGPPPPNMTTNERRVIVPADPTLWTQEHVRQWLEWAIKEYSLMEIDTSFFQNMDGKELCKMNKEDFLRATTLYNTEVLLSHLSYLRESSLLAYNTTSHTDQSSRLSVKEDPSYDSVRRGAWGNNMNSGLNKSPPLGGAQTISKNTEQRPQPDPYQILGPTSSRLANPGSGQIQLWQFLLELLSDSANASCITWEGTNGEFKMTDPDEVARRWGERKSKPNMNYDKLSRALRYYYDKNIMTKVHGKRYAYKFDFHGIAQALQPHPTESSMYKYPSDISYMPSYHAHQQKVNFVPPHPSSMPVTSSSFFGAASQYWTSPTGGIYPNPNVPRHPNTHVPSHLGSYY
How it was run: (§1)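 Human transcription factors fused to GST were expressed in yeast, captured on glutathione beads, given DNA barcodes and pooled with a GST-only negative control. Pools were incubated with 200 nmole of a 16-mer random double-stranded DNA library in Tris/NaCl/DTT/glycerol buffer at room temperature for 30 min. They were then washed, crosslinked with 0.1% formaldehyde, proximity-ligated (BsaI/T4 ligase, 1 h, 37 °C), PCR-amplified and sequenced on an Illumina NextSeq500. Binding signal is each 6-mer's read frequency for a factor divided by its frequency for the GST control.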

ELK1 = biological target: T2, ELK1 (Homo sapiens, UniProt P19419 1-428)
T2 sequence: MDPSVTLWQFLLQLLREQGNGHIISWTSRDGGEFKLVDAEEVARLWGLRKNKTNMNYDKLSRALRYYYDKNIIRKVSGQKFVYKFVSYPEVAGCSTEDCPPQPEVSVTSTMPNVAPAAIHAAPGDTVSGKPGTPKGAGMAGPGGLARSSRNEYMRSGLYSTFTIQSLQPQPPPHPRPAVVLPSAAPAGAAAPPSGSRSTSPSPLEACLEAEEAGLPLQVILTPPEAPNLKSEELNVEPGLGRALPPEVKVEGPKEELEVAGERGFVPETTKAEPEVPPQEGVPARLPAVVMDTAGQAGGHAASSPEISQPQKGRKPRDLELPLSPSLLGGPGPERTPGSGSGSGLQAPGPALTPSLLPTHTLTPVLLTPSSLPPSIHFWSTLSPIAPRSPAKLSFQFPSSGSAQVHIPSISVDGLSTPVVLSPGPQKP
How it was run: as §1

GABPA = biological target: T3, GABPA (Homo sapiens, UniProt Q06546 1-454)
T3 sequence: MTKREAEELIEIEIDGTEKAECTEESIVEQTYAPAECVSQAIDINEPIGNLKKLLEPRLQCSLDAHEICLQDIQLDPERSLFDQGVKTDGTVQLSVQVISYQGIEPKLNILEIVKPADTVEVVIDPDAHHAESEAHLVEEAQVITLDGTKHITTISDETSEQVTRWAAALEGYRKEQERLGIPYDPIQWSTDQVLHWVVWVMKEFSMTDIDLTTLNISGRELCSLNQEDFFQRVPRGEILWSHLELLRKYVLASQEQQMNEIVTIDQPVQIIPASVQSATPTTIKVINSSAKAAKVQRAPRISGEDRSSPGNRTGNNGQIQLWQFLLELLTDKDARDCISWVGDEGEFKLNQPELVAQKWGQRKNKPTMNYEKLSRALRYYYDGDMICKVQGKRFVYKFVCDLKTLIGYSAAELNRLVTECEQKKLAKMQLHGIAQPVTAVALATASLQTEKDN
How it was run: as §1

ERG = biological target: T4, ERG (Homo sapiens, UniProt P11308 1-479)
T4 sequence: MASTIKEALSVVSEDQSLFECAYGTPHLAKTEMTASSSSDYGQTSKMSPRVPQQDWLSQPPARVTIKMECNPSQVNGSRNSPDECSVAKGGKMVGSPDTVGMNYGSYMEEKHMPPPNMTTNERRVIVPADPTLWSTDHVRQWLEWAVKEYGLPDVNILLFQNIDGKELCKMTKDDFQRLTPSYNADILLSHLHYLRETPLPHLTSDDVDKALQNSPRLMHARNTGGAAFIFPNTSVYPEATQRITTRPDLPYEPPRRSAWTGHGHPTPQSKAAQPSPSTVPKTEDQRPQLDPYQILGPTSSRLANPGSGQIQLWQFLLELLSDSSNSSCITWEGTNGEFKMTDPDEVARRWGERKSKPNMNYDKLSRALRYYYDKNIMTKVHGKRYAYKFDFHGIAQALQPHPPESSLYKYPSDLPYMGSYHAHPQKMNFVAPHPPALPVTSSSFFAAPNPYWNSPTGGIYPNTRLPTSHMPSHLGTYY
How it was run: as §1

ELF1 = ELF1 (Homo sapiens, UniProt P32519 1-619)
How it was run: as §1

EHF = biological target: T5, EHF (Homo sapiens, UniProt Q9NZC4 1-300)
T5 sequence: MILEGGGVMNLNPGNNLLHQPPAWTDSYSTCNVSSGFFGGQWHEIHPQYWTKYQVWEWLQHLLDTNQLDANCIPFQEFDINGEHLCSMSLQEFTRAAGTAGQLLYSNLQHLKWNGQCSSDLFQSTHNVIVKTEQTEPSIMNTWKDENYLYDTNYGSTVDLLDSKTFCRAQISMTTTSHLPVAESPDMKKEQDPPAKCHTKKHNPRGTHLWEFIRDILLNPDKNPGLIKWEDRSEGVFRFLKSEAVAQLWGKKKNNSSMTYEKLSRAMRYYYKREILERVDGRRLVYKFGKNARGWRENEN
How it was run: as §1

SPI1 = SPI1 (Homo sapiens, UniProt P17947 1-270)
How it was run: as §1

SPIB = SPIB (Homo sapiens, UniProt Q01892 1-262)
How it was run: as §1

ELK3 = biological target: T6, ELK3 (Homo sapiens, UniProt P41970 1-407)
T6 sequence: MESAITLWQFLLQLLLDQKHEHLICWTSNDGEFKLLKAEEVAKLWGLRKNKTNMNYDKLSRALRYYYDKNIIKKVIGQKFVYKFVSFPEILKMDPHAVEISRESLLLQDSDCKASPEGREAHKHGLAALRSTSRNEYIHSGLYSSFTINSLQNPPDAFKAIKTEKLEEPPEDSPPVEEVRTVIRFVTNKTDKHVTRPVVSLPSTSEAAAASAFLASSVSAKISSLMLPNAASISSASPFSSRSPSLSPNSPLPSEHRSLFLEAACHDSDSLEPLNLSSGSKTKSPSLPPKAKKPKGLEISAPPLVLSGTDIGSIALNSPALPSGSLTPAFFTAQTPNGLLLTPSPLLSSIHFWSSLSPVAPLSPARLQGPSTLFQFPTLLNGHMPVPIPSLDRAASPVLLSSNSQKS
How it was run: as §1

Chain of ELF1 (P32519 whole entry): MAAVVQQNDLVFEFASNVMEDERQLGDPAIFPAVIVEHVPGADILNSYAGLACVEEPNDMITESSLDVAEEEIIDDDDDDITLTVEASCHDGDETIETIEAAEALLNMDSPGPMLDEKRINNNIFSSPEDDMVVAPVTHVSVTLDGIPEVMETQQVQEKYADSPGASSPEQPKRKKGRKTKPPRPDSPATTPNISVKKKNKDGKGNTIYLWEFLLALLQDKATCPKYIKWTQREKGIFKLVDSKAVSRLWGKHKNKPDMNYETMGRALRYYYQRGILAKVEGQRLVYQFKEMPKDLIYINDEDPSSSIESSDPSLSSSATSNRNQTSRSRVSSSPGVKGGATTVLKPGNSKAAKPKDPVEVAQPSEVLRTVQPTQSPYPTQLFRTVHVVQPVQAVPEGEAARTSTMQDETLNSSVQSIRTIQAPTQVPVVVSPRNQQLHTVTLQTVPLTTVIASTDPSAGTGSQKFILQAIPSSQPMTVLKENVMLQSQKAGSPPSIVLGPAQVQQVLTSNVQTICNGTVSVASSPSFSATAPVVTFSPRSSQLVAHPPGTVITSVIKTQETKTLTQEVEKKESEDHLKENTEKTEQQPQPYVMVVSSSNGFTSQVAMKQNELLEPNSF
Chain of SPIB (Q01892 whole entry): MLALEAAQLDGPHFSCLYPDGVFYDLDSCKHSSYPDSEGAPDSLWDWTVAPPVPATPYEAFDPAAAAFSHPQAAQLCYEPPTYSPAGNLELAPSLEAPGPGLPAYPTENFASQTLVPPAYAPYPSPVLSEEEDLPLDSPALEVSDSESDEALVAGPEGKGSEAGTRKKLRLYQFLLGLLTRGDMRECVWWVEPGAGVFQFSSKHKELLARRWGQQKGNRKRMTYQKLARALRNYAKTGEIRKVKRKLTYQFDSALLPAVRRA

Sequence | binding signal (FLI1) | binding signal (ELK1) | binding signal (GABPA) | binding signal (ERG) | binding signal (ELF1) | binding signal (EHF) | binding signal (SPI1) | binding signal (SPIB) | binding signal (ELK3)
CAACCC | 1.15 fold enrichment (6-mer frequency, TF over GST control) | 1.22 fold enrichment (6-mer frequency, TF over GST control) | 1.27 fold enrichment (6-mer frequency, TF over GST control) | 1.21 fold enrichment (6-mer frequency, TF over GST control) | 1.24 fold enrichment (6-mer frequency, TF over GST control) | 1.16 fold enrichment (6-mer frequency, TF over GST control) | 1.21 fold enrichment (6-mer frequency, TF over GST control) | 1.26 fold enrichment (6-mer frequency, TF over GST control) | 1.21 fold enrichment (6-mer frequency, TF over GST control)
AAGTCA | 1.18 fold enrichment (6-mer frequency, TF over GST control) | 1.24 fold enrichment (6-mer frequency, TF over GST control) | 1.15 fold enrichment (6-mer frequency, TF over GST control) | 1.26 fold enrichment (6-mer frequency, TF over GST control) | 1.17 fold enrichment (6-mer frequency, TF over GST control) | 1.15 fold enrichment (6-mer frequency, TF over GST control) | 1.3 fold enrichment (6-mer frequency, TF over GST control) | 1.11 fold enrichment (6-mer frequency, TF over GST control) | 1.28 fold enrichment (6-mer frequency, TF over GST control)
TCTATA | 1.09 fold enrichment (6-mer frequency, TF over GST control) | 1.13 fold enrichment (6-mer frequency, TF over GST control) | 1.11 fold enrichment (6-mer frequency, TF over GST control) | 1.02 fold enrichment (6-mer frequency, TF over GST control) | 1.26 fold enrichment (6-mer frequency, TF over GST control) | 1.07 fold enrichment (6-mer frequency, TF over GST control) | 1.07 fold enrichment (6-mer frequency, TF over GST control) | 1.15 fold enrichment (6-mer frequency, TF over GST control) | 1.17 fold enrichment (6-mer frequency, TF over GST control)
TGACCA | 1.25 fold enrichment (6-mer frequency, TF over GST control) | 1.32 fold enrichment (6-mer frequency, TF over GST control) | 1.33 fold enrichment (6-mer frequency, TF over GST control) | 1.15 fold enrichment (6-mer frequency, TF over GST control) | 1.29 fold enrichment (6-mer frequency, TF over GST control) | 1.33 fold enrichment (6-mer frequency, TF over GST control) | 1.25 fold enrichment (6-mer frequency, TF over GST control) | 1.21 fold enrichment (6-mer frequency, TF over GST control) | 1.45 fold enrichment (6-mer frequency, TF over GST control)
CCCGGC | 1.15 fold enrichment (6-mer frequency, TF over GST control) | 1.25 fold enrichment (6-mer frequency, TF over GST control) | 1.1 fold enrichment (6-mer frequency, TF over GST control) | 1.15 fold enrichment (6-mer frequency, TF over GST control) | 1.17 fold enrichment (6-mer frequency, TF over GST control) | 1.06 fold enrichment (6-mer frequency, TF over GST control) | 1.13 fold enrichment (6-mer frequency, TF over GST control) | 1.13 fold enrichment (6-mer frequency, TF over GST control) | 1.22 fold enrichment (6-mer frequency, TF over GST control)
TATCTG | 1.3 fold enrichment (6-mer frequency, TF over GST control) | 1.12 fold enrichment (6-mer frequency, TF over GST control) | 1.21 fold enrichment (6-mer frequency, TF over GST control) | 1.25 fold enrichment (6-mer frequency, TF over GST control) | 1.26 fold enrichment (6-mer frequency, TF over GST control) | 1.16 fold enrichment (6-mer frequency, TF over GST control) | 1.21 fold enrichment (6-mer frequency, TF over GST control) | 1.16 fold enrichment (6-mer frequency, TF over GST control) | 1.21 fold enrichment (6-mer frequency, TF over GST control)
GTTAAG | 1.04 fold enrichment (6-mer frequency, TF over GST control) | 1.12 fold enrichment (6-mer frequency, TF over GST control) | 1.07 fold enrichment (6-mer frequency, TF over GST control) | 1.05 fold enrichment (6-mer frequency, TF over GST control) | 1.04 fold enrichment (6-mer frequency, TF over GST control) | 1.01 fold enrichment (6-mer frequency, TF over GST control) | 1.01 fold enrichment (6-mer frequency, TF over GST control) | 1.02 fold enrichment (6-mer frequency, TF over GST control) | 1.05 fold enrichment (6-mer frequency, TF over GST control)
